In the library only some 13% were active in any assay of this set; here they are far more common.
Shiga inhibitor: blocks Shiga toxin action in Vero cells; inhibition, % at 38.7 µM; hit rate 9.2% among 290,000; Vero cells, Shiga toxin protein synthesis inhibition reporter; in the data active means inhibition mostly above about 28%, no sharp cut-off; inactive means mostly below about 43%; further: 0% is about no effect
LASV entry inh: Lassa virus entry inhibition; Lassa virus pseudotype entry inhibition, cell reporter; AID 540256; Potency, µM (top dose mostly 37.9 µM), without a hit: at the top dose activity change, negative = inhibition, usual class: inhibitors; hit rate 1.2% among 300,000; calls by dose curve; tested in HEK293 cells; further: potency means the concentration at half of the fitted maximal effect; on the % scale 0 is the no-effect control and ±100 the full control effect; nearly all actives have a fitted effect of over 50% in size
Marburg entry inh: blocks Marburg virus binding to or entry into cells; Marburg virus pseudotyped entry inhibition, cell reporter; Potency, µM (top dose mostly 37.8 µM), inactives show top-dose activity change, negative = inhibition, most hits filed as inhibitors; hit rate 1.8% among 300,000; calls by dose curve; tested in HEK293 cells; further: potency means the concentration at half of the fitted maximal effect; on the % scale 0 is the no-effect control and ±100 the full control effect
FMDV antiviral: foot and mouth disease virus antiviral activity | FMDV antiviral cell-based qHTS | hit rate 1.2% among 410,000 | Potency, µM (highest dose often 57.9 µM), without a hit: top-dose activity change, negative = inhibition, usual class: inhibitors | AID 1159524; calls by dose curve; tested in HEK293T cells; further: read-out not given here; potency means the concentration at half of the fitted maximal effect; on the % scale 0 is the no-effect control and ±100 the full control effect; nearly all actives have a fitted effect of over 45% in size
Cycloheximide cs: counter-screen hit for Shiga toxin inhibitors, cycloheximide; cell reporter, cycloheximide protein synthesis inhibition counterscreen; hit rate 12% among 300,000; max response, %; in the data active means max response mostly above about 13%, no sharp cut-off; inactive means mostly below about 14%; further: read at 38.3 µM for the half of the compounds with a filed dose; 0% is about no effect
HCV inhibitor: inhibitors of hepatitis C virus infection. Huh7.5.1 HCVcc-Cre infection, luciferase reporter, 44 h. Potency, µM (top dose mostly 41.8 µM), for the others: at the top dose activity change, negative = inhibition, usual class: inhibitors. hit rate 3.4% among 340,000. AID 651820; active means well fitted inhibition curve with a large enough effect; inconclusive means small, poorly fitted or top-dose-only effect, or another doubt; inactive means no such curve, though single readings can be large or run the other way; further: potency means the concentration at half of the fitted maximal effect; on the % scale 0 is the no-effect control and ±100 the full control effect
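Infectious HCVcc-Cre (~0.5 moi) was added to cells just after compound, with cells seeded 4 h earlier at 1,000 per well. Luciferase activity after 44 h culture reported infection; substrate was incubated 15 min at room temperature before reading.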
The depositor's hits bear a star; ? = inconclusive; / = no result shown; [ ] = remark or other dose.

SMILES | Shiga inhibitor | LASV entry inh | Marburg entry inh | FMDV antiviral | Cycloheximide cs | HCV inhibitor
COc1ccc(C(=O)NCCC2=CCCCC2)cc1 | 51 | ? | 7.3µM* | 13µM* | 31* | 6%
O=C(CSc1nnc(-c2ccccc2O)o1)N1CCOCC1 | 86* | 4%[46.1 µM] | ? | 21% | 26* | 7%
CC(C)(C)N(Cc1ccccc1)C(=O)COC(=O)c1ccc(N2CCCC2=O)cc1 | / | -2%[46.1 µM] | 25%[46.1 µM] | -8% | / | 4%
CCOC(=O)N/N=C\c1ccc([N+](=O)[O-])s1 | 42 | -16% | ? | -5% | 10 | ?
CC1Sc2ccc(S(=O)(=O)CCC(=O)N3CCCCC3)cc2NC1=O (stereo unspecified) | -7 | -12%[46.1 µM] | 8%[46.1 µM] | 41% | -3 | 0%
CC(C)OC(=O)c1ccc(NC(=O)CSc2nc(-c3cccs3)cc(C(F)(F)F)n2)cc1 | / | 4%[46.1 µM] | -16%[46.1 µM] | -28% | / | /
O=C(CSc1nc2ccccc2c(=O)n1CCCN1CCOCC1)Nc1ccc(F)c(Cl)c1 | / | / | / | ? | / | 1.8µM*
CNC(=O)C[C@H]1C(=O)N(CCc2ccccc2)C[C@@H]1C | / | / | / | -16% | / | /
CCN(CC)c1nc(N)n(CCSC(=S)N(C)C)c(=O)n1 | 9 | / | / | -8% | 7 | -6%
CC(Oc1ccc(Cl)cc1Cl)C(=O)Nc1ccc2oc(-c3ccncc3)nc2c1 (stereo unspecified) | -9 | ? | 2.1µM* | ? | -4 | 7.1µM*
O=C(O)CNS(=O)(=O)c1c(Cl)cccc1Cl | -8 | 1% | 22% | 13% | -1 | -3%
Cc1nn2c(NCC(C)C)c3c(nc2c1-c1ccccc1)CCC3 | 2 | -18% | ? | -9% | -3 | 6.3µM*
O=C(N/N=C/c1ccc(O)c2ncccc12)c1cccc(Br)c1 | 6 | ? | 13µM* | -4% | 16 | 3.5µM*
CCC(CO)Oc1cc(NCc2ccc(C)c(C)c2)c2ncn(C(C)C)c2c1 (stereo unspecified) | / | / | / | -11% | / | ?
Cc1cc(NC(=O)CN2C(=O)C(C)(C)c3ccccc32)ccc1Br | / | -34%[46.1 µM] | / | ? | / | /
COc1cc(NCc2ccccc2)c2ncn(C(C)C)c2c1 | / | / | / | -14% | / | 10µM*
CN(N=Nc1cccc([N+](=O)[O-])c1)c1ccccc1 | 88* | 1%[46.1 µM] | ? | 8% | 57* | -28%
C/C(=N\NC(=O)c1ccn[nH]1)c1cn(C)nc1C | 117* | ? | ? | 12% | 44* | 4%
CCC(=O)N1N=C(c2cccs2)CC1c1ccco1 (stereo unspecified) | -3 | 6%[46.1 µM] | 3%[46.1 µM] | -15% | 1 | ?
O=C(CNCc1cccs1)NC12CC3CC(CC(C3)C1)C2 | 30 | 16% | 9% | 9% | 14* | 13%
CN(N=Nc1ccc([N+](=O)[O-])cc1)c1ccccc1 | 54* | 20% | ? | 58% | 68* | -4%
CN(C)S(=O)(=O)c1cccc(NC(=O)CSc2nc3ccccc3n2-c2ccccc2)c1 | -7 | ? | ? | -9% | 6 | ?
C/C(=N\OC(=O)NC(C)C)c1sc(-c2ccccc2)nc1C | 52 | ? | ? | -16% | 26* | ?
COC(=O)c1cccc(NC(=S)N2CCN(C)CC2)c1 | -2 | 0% | 3% | 13% | -2 | 0%
CN(C)c1ccc(N/C=C/C(=O)c2ccco2)cc1 | 91* | ? | 3.7µM* | -82% | 49* | -13%
Nc1n[nH]c(N)c1N=Nc1ccc(Cl)cc1 | 20 | 13% | ? | 23% | 47* | 0%
Cc1ccc(NC(=O)c2sc3ccccc3c2Cl)cc1 | / | 21%[46.1 µM] | / | 19% | / | /
CC1CCCC(NC(=O)C2CCC(CNc3c(N4CCCCC4)c(=O)c3=O)CC2)C1C (stereo unspecified) | -14 | 11%[46.1 µM] | -1%[46.1 µM] | -13% | 1 | 11%
Nc1nonc1-n1nnc(C(=O)N/N=C/c2cccc(Cl)c2)c1CN1CCCC1 | / | / | / | -23% | / | 8%

Source: PubChem (National Center for Advancing Translational Sciences (NCATS))
